According to PubChem BioAssay (NCI):
Compounds without any hit were thinned out: in the full panel of roughly 79,000, 15% have a hit. The source made the active and inactive calls. Rule as the data show it: active = growth inhibition above about 70%; inactive = the rest.

Key:
[1] = NCI Yeast Anticancer Drug Screen. Data for the rad52 strain (AID 147);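 also: 0% = growth of vehicle-treated control cultures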; settings: S. cerevisiae rad52 mutant growth inhibition, active compounds read high
Method in brief: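 Screen used a yeast mutant impaired in DNA repair. After compound exposure, growth was measured. Values reflect inhibition compared with vehicle-treated cells.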

[2] = NCI Yeast Anticancer Drug Screen. Data for the wt1 strain (AID 149);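 also: 0% = growth of vehicle-treated wt1 cultures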; settings: S. cerevisiae wt1 strain (SPY 50644) growth inhibition, active compounds read high
Method in brief: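 Measured: growth of wt1 yeast under compound versus vehicle treatment, reported as inhibition.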

[3] = NCI Yeast Anticancer Drug Screen. Data for the rad50EPP+ strain (AID 151);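 also: 0% = growth of vehicle-treated control cultures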; settings: S. cerevisiae rad50 mutant strain, active compounds read high
Method in brief: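 Exposing the rad50EPP+ strain to each compound, growth was compared with vehicle-only cultures to give inhibition.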

[4] = NCI Yeast Anticancer Drug Screen. Data for the mgt1 strain (AID 153); settings: S. cerevisiae mgt1 mutant growth inhibition, active compounds read high
Method in brief: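 Genetically defined yeast (mgt1) treated with compound; inhibition of growth expressed against vehicle-treated controls.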

[5] = NCI Yeast Anticancer Drug Screen. Data for the rad50 strain (AID 155);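 also: 0% = growth of vehicle-only cultures of the same strain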; settings: S. cerevisiae rad50 strain growth inhibition, active compounds read high
Method in brief: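 Growth of the mutant yeast was measured after compound exposure and referenced to vehicle-treated cultures.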

[6] = NCI Yeast Anticancer Drug Screen. Data for the mec2-1 strain (AID 157); settings: S. cerevisiae mec2-1 strain, active compounds read high
Method in brief: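 Readout is yeast growth inhibition, normalised to vehicle-treated controls, in the mec2-1 strain exposed to compound.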

[7] = NCI Yeast Anticancer Drug Screen. Data for the rad14 strain (AID 159);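 also: 0% = growth of vehicle-treated control cultures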; settings: S. cerevisiae rad14 strain growth inhibition, active compounds read high
Method in brief: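 Here, inhibition of yeast growth was measured after compound exposure, using a strain with a genetic defect in DNA damage repair and vehicle-treated cultures as the reference.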

[8] = NCI Yeast Anticancer Drug Screen. Data for the sgs1 mgt1 strain (AID 161);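 also: 0% = growth of cultures given vehicle only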; settings: S. cerevisiae sgs1 mgt1 strain, active compounds read high
Method in brief: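 Percent growth inhibition was derived by comparing compound-exposed mutant yeast with vehicle-exposed cultures. The strain carries alterations in DNA damage repair.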

[9] = NCI Yeast Anticancer Drug Screen. Data for the CLN2oe strain (AID 163);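 also: 0% = growth of vehicle-only control cultures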; settings: S. cerevisiae CLN2oe strain, active compounds read high
Method in brief: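 Values reflect how much compound exposure reduced yeast growth, referenced to vehicle-exposed cells. Assay organism is a strain with a defined genetic change affecting cell-cycle control.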

[10] = NCI Yeast Anticancer Drug Screen. Data for the cln2 rad14 strain (AID 165);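 also: 0% = growth equal to vehicle treated cultures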; settings: S. cerevisiae cln2 rad14 strain, active compounds read high
Method in brief: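 Relative to vehicle controls, growth inhibition of compound-treated cln2 rad14 yeast was recorded.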

[11] = NCI Yeast Anticancer Drug Screen. Data for the bub3 strain (AID 167); settings: S. cerevisiae bub3 mutant strain, active compounds read high
Method in brief: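 Whole-cell yeast assay. The mutant strain was incubated with compounds, and growth inhibition was determined by comparison with vehicle-treated cells.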

[12] = NCI Yeast Anticancer Drug Screen. Data for the wt2 strain (AID 169);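 also: 0% = growth of vehicle-treated yeast cultures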; settings: S. cerevisiae wt2 strain growth inhibition, active compounds read high
Method in brief: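 Values express reduction in yeast growth under compound treatment, referenced to vehicle-treated cells.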

[13] = NCI Yeast Anticancer Drug Screen. Data for the mlh1 strain (AID 171);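 also: 0% = growth of vehicle-treated control cultures of the same strain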; settings: S. cerevisiae mlh1 strain growth inhibition, active compounds read high
Method in brief: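 Steps: expose the defined-mutant yeast strain to compound; expose a parallel culture to vehicle; measure growth; express compound effect as inhibition relative to the vehicle culture.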

[14] = NCI Yeast Anticancer Drug Screen. Data for the sgs1 strain (AID 173);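 also: 0% = growth of vehicle-only control cultures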; settings: S. cerevisiae sgs1 mutant, active compounds read high
Method in brief: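 Treat defined-mutant yeast with compound; measure growth; calculate inhibition relative to vehicle-treated cells.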

[15] = NCI Yeast Anticancer Drug Screen. Data for the mlh1 rad18 strain (AID 175); settings: S. cerevisiae mlh1 rad18 strain growth inhibition, active compounds read high
Method in brief: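 Test agents were incubated with a yeast strain of defined genotype (DNA damage repair defect). Inhibition of growth was derived by comparison with vehicle-exposed cultures.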

[16] = NCI Yeast Anticancer Drug Screen. Data for the rad18 strain (AID 177); settings: S. cerevisiae rad18 mutant growth inhibition, active compounds read high
Method in brief: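 A genetically defined yeast mutant impaired in DNA damage repair was treated with test compounds, then its growth was measured against cultures receiving vehicle alone.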

[17] = at 5.0 µM (retest, dose inferred, filed as 0.5)
[18] = at 50.0 µM (retest, dose inferred, filed as 5.0)

Measured: growth inhibition

c1ccc(CCN2CCc3ccccc3C2)cc1
active: [11]; [18] 74% | [15]; [18] 71%
inactive: [1]; at 1.2 µM -1% | [1]; at 3.7 µM 0% | [1]; at 11.0 µM 10% | [1]; at 33.0 µM 12% | [1]; at 100.0 µM 19% | [2]; at 1.2 µM -1% | [2]; at 3.7 µM 4% | [2]; at 11.0 µM 4% | [2]; at 33.0 µM 6% | [2]; at 100.0 µM 4% | [3]; at 1.2 µM -3% | [3]; at 3.7 µM -3% | [3]; at 11.0 µM -1% | [3]; at 33.0 µM -4% | [3]; at 100.0 µM 0% | [4]; at 1.2 µM -2% | [4]; at 3.7 µM -3% | [4]; at 11.0 µM 4% | [4]; at 33.0 µM 6% | [4]; at 100.0 µM 16% | [5]; at 1.2 µM 1% | [5]; at 3.7 µM 2% | [5]; [17] -9% | [5]; at 11.0 µM 3% | [5]; at 33.0 µM 8% | [5]; [18] 49% | [5]; at 50.0 µM 43.9% | [5]; at 100.0 µM 10% | [6]; at 1.2 µM -3% | [6]; at 3.7 µM 1% | [6]; [17] -10% | [6]; at 11.0 µM 6% | [6]; at 33.0 µM 8% | [6]; [18] 1% | [6]; at 50.0 µM 12.8% | [6]; at 100.0 µM 8% | [7]; at 1.2 µM 2% | [7]; at 3.7 µM 10% | [7]; at 11.0 µM 24% | [7]; at 33.0 µM 33% | [7]; at 100.0 µM 29% | [8]; [17] -5% | [8]; [18] 49% | [8]; at 50.0 µM 49.8% | [9]; at 1.2 µM -3% | [9]; at 3.7 µM -9% | [9]; at 11.0 µM 12% | [9]; at 33.0 µM 28% | [9]; at 100.0 µM 41% | [10]; [17] -6% | [10]; [18] 21% | [10]; at 50.0 µM 33.7% | [11]; at 1.2 µM -1% | [11]; at 3.7 µM -1% | [11]; [17] 24% | [11]; at 11.0 µM 7% | [11]; at 33.0 µM 21% | [11]; at 50.0 µM 56.8% | [11]; at 100.0 µM 40% | [12]; at 1.2 µM -1% | [12]; at 3.7 µM 1% | [12]; at 11.0 µM 4% | [12]; at 33.0 µM 8% | [12]; at 100.0 µM 8% | [13]; at 1.2 µM -2% | [13]; at 3.7 µM 1% | [13]; at 11.0 µM 4% | [13]; at 33.0 µM 11% | [13]; at 100.0 µM 11% | [14]; at 1.2 µM -1% | [14]; at 3.7 µM 0% | [14]; at 11.0 µM 6% | [14]; at 33.0 µM 18% | [14]; at 100.0 µM 17% | [15]; [17] 11% | [15]; at 50.0 µM 21.9% | [16]; at 1.2 µM 0% | [16]; at 3.7 µM 1% | [16]; at 11.0 µM 8% | [16]; at 33.0 µM 13% | [16]; at 100.0 µM 10%

Cc1c(C(C)C)cc(OCCO)cc1C(C)C
active: [1]; at 100.0 µM 77% | [5]; at 100.0 µM 73% | [9]; at 100.0 µM 73% | [10]; at 50.0 µM 86.2% | [15]; at 50.0 µM 83%
inactive: [1]; at 1.2 µM -3% | [1]; at 3.7 µM -1% | [1]; at 11.0 µM -4% | [1]; at 33.0 µM 4% | [2]; at 1.2 µM -2% | [2]; at 3.7 µM -3% | [2]; at 11.0 µM -3% | [2]; at 33.0 µM -7% | [2]; at 100.0 µM -7% | [3]; at 1.2 µM -1% | [3]; at 3.7 µM -2% | [3]; at 11.0 µM 0% | [3]; at 33.0 µM 6% | [3]; at 100.0 µM 16% | [4]; at 1.2 µM -4% | [4]; at 3.7 µM -11% | [4]; at 11.0 µM -9% | [4]; at 33.0 µM -12% | [4]; at 100.0 µM 7% | [5]; at 1.2 µM -3% | [5]; at 3.7 µM 2% | [5]; [17] -8% | [5]; at 11.0 µM 2% | [5]; at 33.0 µM 5% | [5]; [18] -20% | [5]; at 50.0 µM 68.7% | [6]; at 1.2 µM -4% | [6]; at 3.7 µM -7% | [6]; [17] -18% | [6]; at 11.0 µM -8% | [6]; at 33.0 µM -10% | [6]; [18] -11% | [6]; at 50.0 µM -29.8% | [6]; at 100.0 µM 15% | [7]; at 1.2 µM -3% | [7]; at 3.7 µM -7% | [7]; at 11.0 µM -2% | [7]; at 33.0 µM -4% | [7]; at 100.0 µM 36% | [8]; [17] 0% | [8]; [18] 10% | [8]; at 50.0 µM 0.35% | [9]; at 1.2 µM -3% | [9]; at 3.7 µM -3% | [9]; at 11.0 µM -4% | [9]; at 33.0 µM 0% | [10]; [17] 40% | [10]; [18] 1% | [11]; at 1.2 µM -3% | [11]; at 3.7 µM -8% | [11]; [17] -16% | [11]; at 11.0 µM -4% | [11]; at 33.0 µM -5% | [11]; [18] -6% | [11]; at 50.0 µM -16.6% | [11]; at 100.0 µM 22% | [12]; at 1.2 µM -4% | [12]; at 3.7 µM -4% | [12]; at 11.0 µM -6% | [12]; at 33.0 µM -10% | [12]; at 100.0 µM 33% | [13]; at 1.2 µM -9% | [13]; at 3.7 µM -4% | [13]; at 11.0 µM -14% | [13]; at 33.0 µM -11% | [13]; at 100.0 µM 26% | [14]; at 1.2 µM -1% | [14]; at 3.7 µM -3% | [14]; at 11.0 µM -1% | [14]; at 33.0 µM -3% | [14]; at 100.0 µM 45% | [15]; [17] -3% | [15]; [18] -18% | [16]; at 1.2 µM -4% | [16]; at 3.7 µM -7% | [16]; at 11.0 µM -5% | [16]; at 33.0 µM -8% | [16]; at 100.0 µM 65%
